Experimental data as given in PubChem BioAssay (NCI).
Several values for one entry are separate records, joined by “and”; a condition that tells them apart may be missing. Identical values can stand only once. This is part of a sample that, as a whole, favours compounds with a hit. Of some 83,000 tested, about 20% had one in any assay.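 Single-concentration screen, 48 h exposure, 96-well plates. Endpoint: percent growth. Below 10 = active.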 Values without a mark were called inactive. Activity calls are given as the source filed them.

What follows are compounds tested on MDA-MB-468 breast (assay: NCI-60 one-dose screen, 48 h (100 = growth as untreated, 0 = no growth, -100 = all killed)). Conditions: 10 µM unless noted.
With `O=c1c2cccc(F)c2sc2c(N3CCNCC3)nc3ccccc3c12` the growth was 37.2%. With `CCCCCCNc1cc(C)nc2ccc(OC)cc12` the growth was -10.9% (active). Compound `CCOC(=O)C1=C(C)NC(=O)NC1c1ccc(OCC(=O)N/N=C/c2ccc(Cl)cc2)cc1` (stereo not given) has a growth of 96.5%. `CCCCC[n+]1ccc(SCC(=O)N(C)c2ccc(Oc3ccccc3)cc2)c2ccccc21` was tested, and the growth was 38.9%. `COc1ccc(/C=N/NC(=O)CN2CCN(c3cc4c(cc3F)c(=O)c(C(=O)O)cn4C3CC3)CC2)cc1O` showed a growth of 101%. In the case of `Cc1cccc(N2CCN(C3=C(Cl)C(=O)c4ncccc4C3=O)CC2)c1`, the growth is reported as -66.6% (active). With `COc1ccc(-c2nnc(/N=C3/C(=O)Nc4ccc(Br)cc43)o2)cc1` the growth was 90.7%. `Nc1ccc2c(c1)Cc1cc(N)c(Cl)cc1-2` was tested, and the growth was 80.4%. In the case of `COc1ccc(-c2cc(C(=O)N=Nc3c(O)[nH]c4ccccc34)no2)cc1`, the growth is reported as 106%. With `CC12CCC3c4ccc(O)cc4CCC3C1CCC2=O` (stereo not given) the growth was 96.4%. `CC1=NN(C(=O)c2nn(-c3ccc(Cl)cc3)cc2O)C(=O)C1` showed a growth of 54.6%. With `COc1cc(NS(C)(=O)=O)ccc1Nc1c2ccc(Cl)cc2nc2c(OC)cccc12` the growth was -34.1% (active). For `O=C1OC(c2ccccc2)=N/C1=C\c1ccc([N+](=O)[O-])cc1`, the growth was 94.6%. `O=C(c1ccc2ncc(-c3nc(NC4CC4)ncc3F)n2c1)N1CCOCC1` was tested, and the growth was 32.8%. With `NC(=O)NC(=O)/C=C/C(=O)OCCCl` the growth was 88.5%. Compound `Cn1cc(-c2cc3ncnc(Nc4ccc(NC(=O)Nc5cc(C(C)(C)C)on5)cc4)c3s2)cn1` has a growth of 31.7%. `C#C[C@]1(O)CC[C@H]2[C@@H]3CC=C4c5sc(Nc6cccc(C)n6)nc5CC[C@]4(C)[C@H]3CC[C@@]21C` was tested, and the growth was 35.7%. `Cc1nnc(/N=C2\NC(=O)/C(=C/c3ccsc3)S2)s1` showed a growth of 110%. With `Cc1nc(N=C(N)N)nc2ccc3ccccc3c12` the growth was -55.8% (active). In the case of `CCOC(=O)CC(=O)OC`, the growth is reported as 102%. Work on `COc1ccc(NC(=O)c2sc3nc4c(cc3c2N)CCCC4)cc1` yielded a growth of 13.6%. Compound `COc1ccc(-c2cn(-c3cccc(C(=O)/C=C/c4cc(OC)c(OC)c(OC)c4)c3)c(=O)[nH]2)cc1OC` has a growth of 98.1%. With `COc1ccc(/C=C2\CN(Cc3cn(CCNc4ccnc5cc(Cl)ccc45)nn3)C/C(=C\c3ccc(OC)c(OC)c3)C2=O)cc1OC` the growth was -37.7% (active). In the case of `CCCC[n+]1ccc(SCC(=O)n2ccc3ccccc32)c2ccccc21`, the growth is reported as 52.1%. In the case of `COc1ccccc1NC1=C(Cl)C(=O)c2nc(C)ccc2C1=O`, the growth is reported as -79.7% (active). For `COC(=O)Nc1nc2ccc(C(=O)c3cccs3)cc2[nH]1`, the growth was 5.96% (active). In the case of `COc1ccc(/C=C2\N=C(c3cccnc3)N(c3ccccc3)NC2=O)cc1`, the growth is reported as 94.1%. `C/C(=N\NC(=O)c1ccncc1)c1ccccc1O` was tested, and the growth was 13.1% and 22.6%. Compound `CCCCCc1ccc(S(=O)(=O)Nc2cccc(-c3csc(NC(=O)CN4CCN(C)CC4)n3)c2)cc1` has a growth of 89.5%. `O=C(CCCCCCN1CC(=O)N2[C@H](c3cc(Br)cs3)c3[nH]c4ccccc4c3C[C@H]2C1=O)NO` showed a growth of 44.7%. In the case of `NCCCOc1cc2ccccc2cc1C(=O)NCCCOc1cc2ccccc2cc1C(=O)Nc1ccc(Cl)cc1O`, the growth is reported as -89.6% (active). Compound `CC(C)N1CCN(c2ccc(OC[C@H]3CO[C@](Cn4cncn4)(c4ccc(Cl)cc4Cl)O3)cc2)CC1` has a growth of 78.9%. With `CCOC(=O)c1[nH]c(-c2ccc(Cl)cc2)cc1-c1cccnc1` the growth was -1.1% (active). With `COc1cccc(CC(C)=C(c2ccc(OCCCN(C)C)cc2)c2ccc(OCCCN(C)C)cc2)c1` the growth was -83.4% (active). For `COc1ccc(F)c(F)c1C(=O)c1cnc(NC2CCN(S(C)(=O)=O)CC2)nc1N`, the growth was -59.4% (active). For `C[C@@H]1C[C@H]2C(=O)O[C@@H](C)[C@H](NC(=O)[C@H](Cc3cc(F)cc(F)c3)NC(=O)Nc3ccc(C4CC4)cc3F)C(=O)N3CCC[C@H]3C(=O)N3CCCC[C@H]3C(=O)N[C@@H](C)C(=O)N2C1`, the growth was -16.1% (active). In the case of `Cc1ccc(/C=C2\SC(=S)N(CC(=O)NCCCN3CCOCC3)C2=O)cc1`, the growth is reported as 94.9%. `Fc1ccc(Nc2ccnc(N3CCN(c4ccnc5cc(Cl)ccc45)CC3)n2)cc1` showed a growth of 15.9%. With `Cc1nc(/N=C(\N)NC(=O)Nc2ccccc2Cl)sc1C` the growth was 2.23% (active). Compound `CN(c1ccccc1)c1ccc2c(c1)OCCC21CC1Nc1cnccc1C(=O)O` (stereo not given) has a growth of 72.3%.
